Whole data set: some 140,000 sequences, median “enrichment ratio after two sorts for PhoP signalling” near 0, cut for the highest 2% near 11. The sample holds the highest values, similar sequences and a random draw of the others, so the mix is not that of the screen.
B1: PhoQ; a variant is named by its letters at X, in order, P23837 (parent)
chain: MKKLLRLFFPLSLRVRFLLATAAVVLVLSLAYGMVALIGYSVSFDKTTFRLLRGESNLFYTLAKWENNKLHVELPENIDKQSPTMTLIYDENGQLLWAQRDVPWLMKMIQPDWLKSNGFHEIEADVNDTSLLLSGDHSIQQQLQEVREDDDDAEMTHSVAVNVYPATSRMPKLTIVVVDTIPVELKSSYMVWSWFIYVLSANLLLVIPLLWVAAWWSLRPIEALAKEVRELEEHNRELLNPATTRELTSLVRNLNRLLKSERERYDKYRTTLTDLTHSLKTPLXXLQXXLRSLRSEKMSVSDAEPVMLEQISRISQQIGYYLHRASMRGGTLLSRELHPVAPLLDNLTSALNKVYQRKGVNISLDISPEISFVGEQNDFVEVMGNVLDNACKYCLEFVEISARQTDEHLYIVVEDDGPGIPLSKREVIFDRGQRVDTLRPGQGVGLAVAREITEQYEGKIVAGESMLGGARMEVIFGRQHSAPKDE

Variants of: B1
Experiment: enrichment ratio after two sorts for PhoP signalling (ratio (wild type AVST 3.29)); higher = more functional
Conditions: with PhoP (E. coli)

| Variant | enrichment ratio |
| --- | --- |
| ERPF | ≤ 0.25 |
| TCLM | 1.01 |
| EGYT | ≤ 0.25 |
| LDPK | ≤ 0.25 |
| DMWR | ≤ 0.25 |
| EPFH | ≤ 0.25 |
| QHGK | ≤ 0.25 |
| DCLA | ≤ 0.25 |
| YSEC | ≤ 0.25 |
| TAWE | 24.5 |
| YANA | ≤ 0.25 |
| NWCM | ≤ 0.25 |
| TAVM | 2.01 |
| NAWE | ≤ 0.25 |
| KACM | ≤ 0.25 |
| KANA | ≤ 0.25 |
| TAGM | 13.2 |
| TAGD | 9.3 |
| TACM | 12.4 |
| KAWE | ≤ 0.25 |
| TANA | 15.9 |
| QGRI | ≤ 0.25 |
| SQSD | ≤ 0.25 |
| AVQG | ≤ 0.25 |

| Variant | enrichment ratio |
| --- | --- |
| ICYL | ≤ 0.25 |
| MLLM | 7.62 |
| DQQR | ≤ 0.25 |
| KFML | ≤ 0.25 |
| GDAW | ≤ 0.25 |
| HFFI | ≤ 0.25 |
| RKHF | ≤ 0.25 |
| WQPT | ≤ 0.25 |
| RISQ | ≤ 0.25 |
| VLSQ | ≤ 0.25 |
| TTSQ | 16.8 |
| AHSQ | ≤ 0.25 |
| ADSQ | ≤ 0.25 |
| AKSQ | 20.1 |
| CISQ | 55.8 |
| KQSQ | ≤ 0.25 |
| ALSK | 2.03 |
| NISQ | ≤ 0.25 |
| ALSQ | 16.2 |
| YTSQ | ≤ 0.25 |
| TLEP | ≤ 0.25 |
| DVCT | ≤ 0.25 |
| TMFF | ≤ 0.25 |
| WISQ | ≤ 0.25 |

| Variant | enrichment ratio |
| --- | --- |
| ATSQ | 11.6 |
| ATSK | 4.37 |
| VHSQ | ≤ 0.25 |
| GTSQ | 5.69 |
| AISQ | 15.6 |
| GRRA | ≤ 0.25 |
| KANK | ≤ 0.25 |
| LHPY | ≤ 0.25 |
| YEKR | ≤ 0.25 |
| IVLL | 1.17 |
| NSSV | ≤ 0.25 |
| SGWR | ≤ 0.25 |
| SDSV | 5.55 |
| SGSV | 12.1 |
| TSSV | 20 |
| SQSV | 11.9 |
| KSTA | ≤ 0.25 |
| SRSV | ≤ 0.25 |
| TVTA | 19.9 |
| KSSV | ≤ 0.25 |
| SGDW | ≤ 0.25 |
| SPTA | ≤ 0.25 |
| VCWY | ≤ 0.25 |
| PCPR | ≤ 0.25 |

| Variant | enrichment ratio |
| --- | --- |
| KLGA | ≤ 0.25 |
| AKGF | ≤ 0.25 |
| EKFN | ≤ 0.25 |
| AGVG | 1.3 |
| IANT | ≤ 0.25 |
| DDSV | ≤ 0.25 |
| VLSV | ≤ 0.25 |
| LLSV | ≤ 0.25 |
| LASV | ≤ 0.25 |
| SESV | 16.9 |
| SCSV | 9.38 |
| TQSV | 20.7 |
| SLSV | 7.73 |
| TLSV | 16.7 |
| KYSV | ≤ 0.25 |
| NVSV | ≤ 0.25 |
| SISV | 11.6 |
| EDTD | ≤ 0.25 |
| RDHH | ≤ 0.25 |
| GWHV | ≤ 0.25 |
| YFPW | ≤ 0.25 |
| LVPS | ≤ 0.25 |
| NTCA | ≤ 0.25 |
| HTEF | ≤ 0.25 |

| Variant | enrichment ratio |
| --- | --- |
| LAEC | ≤ 0.25 |
| IDHP | ≤ 0.25 |
| KMSV | ≤ 0.25 |
| WPTS | ≤ 0.25 |
| TVSV | 14.9 |
| HCSV | ≤ 0.25 |
| NASV | ≤ 0.25 |
| SPSV | ≤ 0.25 |
| TASV | 17.9 |
| WPTD | ≤ 0.25 |
| DMSV | ≤ 0.25 |
| KASV | ≤ 0.25 |
| TMSV | 16.5 |
| WPTA | 14.3 |
| VEEC | ≤ 0.25 |
| ITEG | 0.328 |
| RMAH | ≤ 0.25 |
| NGEP | ≤ 0.25 |
| ATVR | 4.36 |
| QILH | ≤ 0.25 |
| MNDG | ≤ 0.25 |
| GVPD | ≤ 0.25 |
| VQKT | ≤ 0.25 |
| RQKC | ≤ 0.25 |

| Variant | enrichment ratio |
| --- | --- |
| HSFA | ≤ 0.25 |
| ICYS | ≤ 0.25 |
| FLCS | ≤ 0.25 |
| TMVF | ≤ 0.25 |
| GGMC | ≤ 0.25 |
| ATMC | 11.2 |
| TGMC | 31.9 |
| NSMC | ≤ 0.25 |
| HFMC | ≤ 0.25 |
| TKMC | 77.6 |
| PTMC | ≤ 0.25 |
| HKMC | ≤ 0.25 |
| RGMC | ≤ 0.25 |
| HIMC | 48.5 |
| HRMC | ≤ 0.25 |
| ASMC | 12.1 |
| AARL | ≤ 0.25 |
| DMIF | ≤ 0.25 |
| PFMC | ≤ 0.25 |
| FCMC | ≤ 0.25 |
| SGFC | ≤ 0.25 |
| KSMC | ≤ 0.25 |
| NGMC | ≤ 0.25 |
| TRMC | 2.53 |

| Variant | enrichment ratio |
| --- | --- |
| TIMC | 9 |
| SGMC | 12.8 |
| HGMC | 13.3 |
| FSMC | 16.1 |
| KFMC | ≤ 0.25 |
| TFMC | 16.5 |
| KDFY | ≤ 0.25 |
| EPYY | ≤ 0.25 |
| FDYI | ≤ 0.25 |
| QVCS | ≤ 0.25 |
| LEAV | ≤ 0.25 |
| REVC | ≤ 0.25 |
| FGTK | ≤ 0.25 |
| RCMC | ≤ 0.25 |
| ANRA | ≤ 0.25 |
| HKMM | ≤ 0.25 |
| ACMM | 14.1 |
| FVMM | 8.76 |
| ANRM | ≤ 0.25 |
| ANMM | 32.7 |
| MEMM | 0.38 |
| TVMM | 0.563 |
| AVMM | 52.7 |
| TKMM | 31.6 |

| Variant | enrichment ratio |
| --- | --- |
| HPRS | ≤ 0.25 |
| SFMM | 0.454 |
| EPTF | ≤ 0.25 |
| ATNR | ≤ 0.25 |
| FVFQ | ≤ 0.25 |
| DMFY | ≤ 0.25 |
| NDFH | ≤ 0.25 |
| YEAF | ≤ 0.25 |
| WSCA | ≤ 0.25 |
| AAMM | 13 |
| AHMM | ≤ 0.25 |
| VRMM | ≤ 0.25 |
| ADMM | ≤ 0.25 |
| ARMM | 5.29 |
| ASMM | 41.3 |
| AYMM | ≤ 0.25 |
| AIMM | 35.5 |
| AKMM | 30.4 |
| APMM | ≤ 0.25 |
| AAPM | 4.08 |
| IEAL | ≤ 0.25 |
| NQSL | ≤ 0.25 |
| PQWK | ≤ 0.25 |
| SKWQ | ≤ 0.25 |

| Variant | enrichment ratio |
| --- | --- |
| PVME | ≤ 0.25 |
| TVHE | ≤ 0.25 |
| HCSH | ≤ 0.25 |
| KCME | ≤ 0.25 |
| TVCE | 13.5 |
| TSKH | ≤ 0.25 |
| TSSH | 11.3 |
| KSSH | ≤ 0.25 |
| TVCI | 0.444 |
| TVME | 11.7 |
| TVSH | 15.9 |
| SPSH | ≤ 0.25 |
| HTVK | ≤ 0.25 |
| KMRS | ≤ 0.25 |
| IPKF | ≤ 0.25 |
| AQWL | ≤ 0.25 |
| PAAR | ≤ 0.25 |
| LETM | ≤ 0.25 |
| RMVY | ≤ 0.25 |
| NVCS | ≤ 0.25 |
| TVCS | 11.4 |
| PVCA | ≤ 0.25 |
| SPCA | ≤ 0.25 |
| PVCS | ≤ 0.25 |

| Variant | enrichment ratio |
| --- | --- |
| TVCA | 14.5 |
| PKSQ | ≤ 0.25 |
| RQKT | ≤ 0.25 |
| IWNV | ≤ 0.25 |
| LQKK | ≤ 0.25 |
| LFFM | ≤ 0.25 |
| ITFY | ≤ 0.25 |
| WWLL | ≤ 0.25 |
| SNAI | 22 |
| SNCS | 19.6 |
| SNNW | 1.31 |
| IQCS | ≤ 0.25 |
| SQCS | 14.7 |
| SNIF | ≤ 0.25 |
| LNAI | ≤ 0.25 |
| WQCS | ≤ 0.25 |
| SFAI | ≤ 0.25 |
| GFWW | 1.03 |
| LGGY | ≤ 0.25 |
| ESVH | ≤ 0.25 |
| PMVM | ≤ 0.25 |
| LSTF | ≤ 0.25 |
| TCTF | 12.4 |
| KCTF | ≤ 0.25 |

| Variant | enrichment ratio |
| --- | --- |
| GMTV | 0.937 |
| TCTV | 12.6 |
| KCTV | ≤ 0.25 |
| LQSN | ≤ 0.25 |
| PMKC | ≤ 0.25 |
| AKDL | ≤ 0.25 |
| NKTC | ≤ 0.25 |
| MEFA | ≤ 0.25 |
| MFTC | ≤ 0.25 |
| MEFC | 12.8 |
| METC | 45.8 |
| MESC | 10.2 |
| MKFC | ≤ 0.25 |
| LQYS | ≤ 0.25 |
| KENY | ≤ 0.25 |
| IMSK | ≤ 0.25 |
| EIPN | ≤ 0.25 |
| TESN | 20.2 |
| MESN | 7.39 |
| QESG | 6.03 |
| QESN | 5.1 |
| PESG | ≤ 0.25 |
| NESG | ≤ 0.25 |
| PLSG | ≤ 0.25 |

| Variant | enrichment ratio |
| --- | --- |
| TESG | 24.9 |
| MRSG | ≤ 0.25 |
| MESG | 15.7 |
| SRSG | ≤ 0.25 |
| SLSG | 11.8 |
| GKLS | ≤ 0.25 |
| SVRW | ≤ 0.25 |
| RDAA | ≤ 0.25 |
| KNCK | ≤ 0.25 |
| VGMN | ≤ 0.25 |
| HWYH | ≤ 0.25 |
| IYMC | ≤ 0.25 |
| EKVI | ≤ 0.25 |
| HFDW | ≤ 0.25 |
| HAFN | ≤ 0.25 |
| EAES | ≤ 0.25 |
| KYSG | ≤ 0.25 |
| FCSG | ≤ 0.25 |
| AKSG | 5.13 |
| SESG | 28.9 |
| AESG | 25.4 |
| STSG | 8.56 |
| SQSG | 6.12 |
| SCSG | 20.2 |

| Variant | enrichment ratio |
| --- | --- |
| AESN | 11 |
| LITF | ≤ 0.25 |
| ATGN | 3.43 |
| HEMV | ≤ 0.25 |
| SNWR | ≤ 0.25 |
| PGVC | ≤ 0.25 |
| TGVC | 16.8 |
| SLVC | ≤ 0.25 |
| HEMI | 12.7 |
| SNCH | 7.35 |
| HEMR | ≤ 0.25 |
| GGVC | ≤ 0.25 |
| SNVC | 11.5 |
| SNMH | 11.9 |
| SNVG | 3.21 |
| ANPD | ≤ 0.25 |
| TGHW | ≤ 0.25 |
| KVMG | ≤ 0.25 |

From a collection of fitness landscapes (doi:10.1126/science.1257360)
